# An excerpt weighted towards active compounds, which were near 4.8% of everything screened.
# SKKanGAS inh = inhibitors of SKKanGAS S. pyogenes growth in kanamycin (SK-promoter or general growth effect). BacTiter-Glo, 6 h. 1.3% of 300,000 active. AID 1662. inhibition, % at 7.5 µM;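 active means mean replicate score, as percent of positive control median, at least 50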;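 further: strain carries kanamycin resistance gene driven by streptokinase promoter and grows in 40 µg/ml kanamycin; loss of luminescence reflects streptokinase promoter inhibition or plain growth inhibition; 0% = median of DMSO wells and 100% = positive control at its reference dose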
# NALP1 yeast inh = NALP1 inhibition. inhibition, % at 10 µM. 0.61% of 280,000 active. S. cerevisiae NALP1/ASC/caspase-1 growth, X-gal OD620, 72 h; in the data active means inhibition mostly above about 24%, no sharp cut-off; inactive means mostly below about 32%
# tim10-1 inh = inhibits growth of tim10-1 mutant yeast; AID 463190; inhibition, % at 20 µM; S. cerevisiae tim10-1 ts strain growth, BacTiter-Glo, 24 h; 2.2% of 330,000 active;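 active means inhibition of at least 40%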;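 further: mutant grown at 25 °C; 0% = DMSO wells with yeast and 100% = wells holding no yeast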
# PfHsp90 set2 = growth inhibition of yeast expressing Plasmodium Hsp90; S. cerevisiae expressing PfHsp90, BacTiter-Glo ATP, 48 h; yeast lacking PDR1 and PDR3 efflux regulators; 0.32% of 310,000 active; AID 504621; inhibition, % at 9.4 µM;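 active means every replicate shows inhibition above about 80%, whatever the replicate mean, limit read from the data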;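 further: 0% = DMSO neutral controls and 100% = 20 µM radicicol positive controls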
# TIM10 inh = TIM10 yeast growth inhibition | S. cerevisiae TIM10 strain growth, BacTiter-Glo luminescence, 24 h | inhibition, % at 10 µM | 1.4% of 330,000 active;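 active means inhibition of 40% or more at the single tested concentration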;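 further: wild-type TIM10 isogenic control strain grown at permissive 25 °C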
# tim23-1 inh = growth inhibitors of tim23-1 mutant yeast; S. cerevisiae tim23-1 growth, BacTiter-Glo luminescence, 24 h; inhibition, % at 20 µM; 1.3% of 330,000 active;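 active means growth inhibition of the mutant yeast at or above 50%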;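 further: temperature-sensitive mutant grown at 25 °C; plate controls were DMSO-treated mutant yeast for no effect and medium wells lacking yeast for full effect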
# Active calls of the source: *; nt = no result given.
SMILES,SKKanGAS inh,NALP1 yeast inh,tim10-1 inh,PfHsp90 set2,TIM10 inh,tim23-1 inh
Cc1ccc(C2CC2/C(=N/O)c2ccc(F)cc2)cc1 (stereo not drawn),21.9,19.0,8.5,-8.9,-2.5,16.7
CC1CCN(Cc2c(C(=O)N/N=C/c3cc(Cl)ccc3O)nnn2-c2nonc2N)CC1,66.0*,6.4,26.2,-10.6,25.3,24.2
O=C(NNC(=S)NC(=O)c1ccco1)c1ccc(NC(=O)c2ccccc2)cc1,61.4*,6.2,21.5,8.9,8.1,16.7
COc1ccc(C(=O)N2CCCC(Nc3ccc(C)c(C)c3)C2)cc1F (stereo not drawn),51.5*,9.7,11.7,9.4,7.7,30.8
COc1ccccc1CNC(=O)CCC(=O)n1ncc2cc(C)ccc21,1.5,19.4,-18.4,10.7,-16.9,14.2
O=C(COC(=O)Cc1c(Cl)cccc1Cl)NCCC1=CCCCC1,1.2,28.3,11.5,-30.7,6.6,22.4
O=[N+]([O-])c1ccc(-c2csc(N3CCc4ccccc4C3)n2)cc1,-7.3,14.0,17.9,11.8,19.5,27.2
Cc1[nH]oc(=O)c1N=Nc1c(Cl)cccc1Cl,0.3,37.8,-44.8,105.7*,-17.1,-79.8
O=C(C=Cc1ccccn1)c1ccccc1O,nt,nt,nt,114.1*,nt,nt
COc1ccc2oc(=O)c(C(=O)NC3CCCCCC3)cc2c1,-5.1,27.7,16.2,-11.9,4.5,19.4
CC1=NN(c2ccccc2)C(=O)C1N=Nc1cccc(O)c1 (stereo not drawn),0.1,31.8*,0.1,-17.6,-10.3,39.9
CCC(c1nnnn1CCOC)N(Cc1cc2c(C)cc(C)cc2[nH]c1=O)CC1CCCO1 (stereo not drawn),-1.1,11.8,17.2,-4.2,5.5,22.1
COc1ccc(NS(=O)(=O)c2c(C)n(C)c(=O)n(C)c2=O)cc1,-2.1,2.3,1.8,3.4,-11.2,16.4
CN1C(=O)/C(=C/c2ccc(C(F)(F)F)cc2)Sc2ccc(C(=O)N3CCN(c4ccccn4)CC3)cc21,103.9*,10.8,16.4,-9.1,11.9,9.8
Cc1ccc(N2C(=O)C3CC(c4ccccc4)=C4C5C=CC(C6C(=O)N(c7ccc(C)cc7)C(=O)C56)C4C3C2=O)cc1 (stereo not drawn),65.4*,26.1,7.0,-30.0,11.1,-3.8
O=C(N/N=C/c1c[nH]c2ccccc12)c1cccc(Cl)c1,-6.0,-5.2,-5.3,18.3,6.8,13.5
Nc1ccc(N2CCOCC2)c(S(=O)(=O)Nc2ccccc2Cl)c1,nt,nt,4.9,-0.7,11.9,16.2
Oc1ccc(Br)cc1/C=N/NC(=S)NCCc1ccccc1,89.7*,11.2,29.4,13.2,35.3,26.5
c1ccc(Cn2c[n+](Cc3ccccc3)c3ccccc32)cc1,-13.3,-30.2,16.8,-23.7,3.8,4.5
COc1ccc(-c2nc(CN(C)C(C)c3ccon3)c(C)o2)c(C)c1C (stereo not drawn),-1.9,0.1,28.2,12.7,11.6,21.1
Cc1ccc(O)c(C(=O)CC(=O)c2ccc(Cl)cc2)c1,96.4*,-14.9,nt,-39.9,nt,nt
O=C(NN1CCCCC1)c1cnn2c(C(F)F)cc(-c3ccccc3)nc12,8.4,-2.8,-6.9,-9.6,-9.2,-11.4
COc1ccc2cnn(-c3ccc(C)cc3)c(=O)c2c1OC,-4.8,64.0*,18.5,12.1,7.6,23.5
CC(=O)N1N=C(c2ccc3ccccc3c2)OC1(C)C,2.9,60.3*,19.9,-52.2,4.0,33.9
Cn1c(=O)n(C)c2cc(NC(=O)COc3ccc(Cl)cc3)ccc21,-5.4,4.6,20.2,6.1,-1.5,7.7
SMILES,SKKanGAS inh,NALP1 yeast inh,tim10-1 inh,PfHsp90 set2,TIM10 inh,tim23-1 inh
c1ccc2c(Nc3nc4c(s3)CCCC4)cccc2c1,57.5*,15.9,35.8,nt,16.2,28.0
O=C(COC(=O)CCC1CCCC1)Nc1cc(S(=O)(=O)N2CCOCC2)ccc1Cl,nt,nt,30.3,nt,2.9,32.5
O=C(Nc1ccc(Cl)cc1Cl)N1CCN(c2ncccn2)CC1,-7.2,42.2*,2.7,-9.2,2.4,-2.6
COc1ccccc1CNC(=O)C(C)n1cccc1C(=O)c1ccccc1 (stereo not drawn),-14.0,-19.9,19.8,8.9,-6.5,29.6
Cc1ccc2c(c1)C(=O)C(=O)N2CCOc1ccccc1,0.6,9.4,13.2,-3.6,12.2,43.3
C/C(=N\NC(N)=S)c1ccc2c(c1)OCCO2,-5.0,2.3,16.8,-24.5,-3.5,10.5
